# GSH fluor = compound fluorescence on glutathione beads, profiling panel, artefact control, biophysical, 488/530 nm, flow cytometry; GSH beads flow cytometry, compound fluorescence 488/530 nm; active compounds read high; fluorescence (KMESF) at 10 µM; hit rate 0.25% among 190,000; AID 1776, 2009; in the data active means fluorescence above about 89;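 further: glutathione beads carrying GST-tagged Bcl family fusion proteins plus one bare bead set; values are compound well signal with DMSO vehicle wells as background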
# RGS8-Gao = RGS8-Galphao binding modulators, primary screen, biochemical, multiplexed bead flow cytometry. actives lie on both sides. response (percent of control binding), % at 10 µM. hit rate 0.34% among 220,000. AID 1423, 2008; in the data active means response below about 60% or above about 140%; inactive means in between;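 further: Galphao activated as the GDP aluminium fluoride complex binding bead-coupled RGS8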
# Target sequence (P09471 whole entry, looked up): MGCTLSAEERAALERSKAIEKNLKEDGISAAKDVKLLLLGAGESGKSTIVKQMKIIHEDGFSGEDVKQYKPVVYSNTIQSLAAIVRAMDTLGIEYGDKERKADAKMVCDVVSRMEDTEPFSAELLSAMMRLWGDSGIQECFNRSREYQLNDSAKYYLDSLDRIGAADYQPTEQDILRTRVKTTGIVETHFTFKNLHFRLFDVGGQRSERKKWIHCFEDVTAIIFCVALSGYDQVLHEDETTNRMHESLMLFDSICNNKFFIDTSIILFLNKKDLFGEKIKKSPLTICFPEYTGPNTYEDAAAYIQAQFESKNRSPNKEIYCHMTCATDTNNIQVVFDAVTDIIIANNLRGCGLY
# RGS16-Gao HTS = modulators of RGS16 binding to Galphao, primary screen, biochemical, human proteins, multiplexed bead flow cytometry. AID 1441, 2008. bead-based flow cytometry RGS16-Galphao binding, fluorescence; actives lie on both sides. binding response (% of control), % at 10 µM. Regulator of G-protein signaling 16 (Homo sapiens) + Guanine nucleotide-binding protein …. hit rate 0.38% among 220,000;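 further: Galphao activated by GDP with aluminum fluoride before binding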
# Target sequence (O15492 whole entry, looked up): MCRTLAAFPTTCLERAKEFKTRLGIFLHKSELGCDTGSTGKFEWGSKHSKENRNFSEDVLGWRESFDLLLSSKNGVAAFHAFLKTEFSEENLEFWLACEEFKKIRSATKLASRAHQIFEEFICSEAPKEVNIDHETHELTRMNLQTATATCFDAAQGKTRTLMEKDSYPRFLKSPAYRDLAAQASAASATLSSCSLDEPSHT
# Target sequence (P09471 whole entry, looked up): as the sequence (P09471 whole entry, looked up) above
# RGS4-Gao reg = modulators of RGS4 binding to Galphao, primary screen, biochemical, multiplexed bead flow cytometry; binding response (% of control), % at 10 µM; actives lie on both sides; Guanine nucleotide-binding protein G(o) subunit alpha (Homo sapiens), P09471; hit rate 0.33% among 220,000; in the data active means binding response below about 49% or above about 150%; inactive means in between;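 further: fluorescent Galphao activated with aluminum fluoride binding bead-coupled RGS4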
# Avidin bead fluor = green autofluorescence of compounds with avidin beads – biophysical, 488/530 nm, flow cytometry, artefact control, profiling panel. compound fluorescence 488/530 nm; active compounds read high. fluorescence (KMESF) at 10 µM. hit rate 0.38% among 220,000; in the data active means fluorescence above about 47
# RGS7-Gao = RGS7-Galphao binding modulators, primary screen, biochemical, multiplexed bead flow cytometry; hit rate 0.35% among 220,000; binding response (% of control), % at 10 µM; Guanine nucleotide-binding protein G(o) subunit alpha (Homo sapiens), P09471; AID 1439, 2008; actives lie on both sides; in the data active means binding response below about 49% or above about 150%; inconclusive means no clear call, values can overlap the other calls; inactive means in between;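 further: fluorescent Galphao held in activated GDP-AlF4 state binding bead-coupled RGS7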
# RGS4-Gao HTS = modulators of RGS–Galpha-o binding, primary screen, biochemical, multiplexed beads, flow cytometry, RGS4/7/8/16/19; shares compounds with RGS16-Gao HTS; multiplexed bead flow cytometry; RGS4–Galpha-o binding response, % at 10 µM; hit rate 99% among 1,600;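 further: fluorescently labeled Galpha-o bound to GDP with aluminium fluoride binding biotinylated RGS beads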
# Avidin counter = disruption of biotin probe capture by avidin, counter-screen for RGS protein interaction modulators, biochemical, flow cytometry, bead-based. shares compounds with RGS16-Gao HTS. streptavidin beads, fluorescein-biotin binding. inhibition, % at 10 µM. 1,700 tested, under 10 active. AID 1783, 2009;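 active means inhibition above 50%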;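 further: median green fluorescence of gated singlet beads compared with DMSO control wells; 0% = DMSO wells and 100% = complete loss of bead fluorescence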
# RGS8-Gao single = RGS8-Galphao binding modulators, confirmation, biochemical, multiplexed bead flow cytometry, single concentration | binding response (% of control), % at 10 µM | shares compounds with RGS16-Gao HTS | bead-based flow cytometry RGS8-Galphao binding, fluorescence; actives lie on both sides | hit rate 3% among 1,700; in the data active means binding response below about 72% or above about 130%; inactive means in between;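 further: Galphao activated as GDP AlF4 complex before binding bead RGS8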
# RGS7-Gao single = RGS7-Galphao binding modulators, confirmation, biochemical, multiplexed bead flow cytometry, single concentration. bead-based flow cytometry RGS7-Galphao binding; actives lie on both sides. hit rate 7.8% among 1,700. shares compounds with RGS16-Gao HTS. response (percent of control binding), % at 10 µM; in the data active means response below about 75% or above about 130%; inactive means in between;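 further: fluorescent Galphao activated with GDP and aluminum fluoride binding bead-coupled RGS7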
# RGS16-Gao single = modulators of RGS16-Galphao protein binding, confirmation, biochemical, single concentration, multiplexed bead flow cytometry; shares compounds with RGS16-Gao HTS; bead-based flow cytometry; actives lie on both sides; response (% of control binding), % at 10 µM; hit rate 4% among 1,700; AID 1838, 2009; in the data active means response below about 74% or above about 130%; inactive means in between;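 further: Galphao activated as the GDP aluminium fluoride complex binding bead-coupled RGS16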
# RGS4-Gao confirm = modulators of RGS4-Galphao protein binding, confirmation, biochemical, single concentration, multiplexed bead flow cytometry. shares compounds with RGS16-Gao HTS. actives lie on both sides. binding response (% of control), % at 10 µM. hit rate 4% among 1,700. AID 1840, 2009; in the data active means binding response below about 74% or above about 130%; inactive means in between
# RGS19-Gao single = regulators of RGS19-Galphao binding, confirmation, biochemical, single point, multiplexed bead flow cytometry. shares compounds with RGS16-Gao HTS. bead-based flow cytometry RGS19-Galphao binding; actives lie on both sides. response (percent of control binding), % at 10 µM. hit rate 5% among 1,700. AID 1841, 2009; in the data active means response below about 50% or above about 160%; inactive means in between;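 further: 100% = no compound control and 0% = blank background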
# * hit, by the source's call; ? = inconclusive; . = no result given; [ ] = another dose, or the depositor's remark. This is a sample that favours compounds with a hit; in the whole collection about 1.2% have one here. Unless noted, how the calls were made is not given here.
SMILES,GSH fluor,RGS8-Gao,RGS16-Gao HTS,RGS4-Gao reg,Avidin bead fluor,RGS7-Gao,RGS4-Gao HTS,Avidin counter,RGS8-Gao single,RGS7-Gao single,RGS16-Gao single,RGS4-Gao confirm,RGS19-Gao single
CSC1=NSC2=NC(=O)/C(=C/c3coc4ccc(O)cc4c3=O)C(=N)N12,15,96,97,97,13,92,.,.,.,.,.,.,.
CC(=O)c1cc(C#N)c(SCC(=O)OC(C)C)nc1C,17,103,101,99,9,97,.,.,.,.,.,.,.
Cn1c(=S)n(CCC(=O)O)c2ccccc21,12,104,103,102,23,98,.,.,.,.,.,.,.
CCN(CC)c1ccc(N=Cc2ccc([N+](=O)[O-])o2)cc1,8,71,20*,69,2,56,69*,-1,93,76,91,85,86
CCCn1nnc(NC(=O)c2cccc(OCC)c2)n1,32,101,101,101,32,110,.,.,.,.,.,.,.
Cc1nnc(SCC(=O)NC(=O)NCc2ccco2)s1,10,101,101,99,15,?,.,.,.,.,.,.,.
COC(=O)Cc1ccc(NC(=S)NNC(=O)c2ccccc2Br)cc1,8,104,114,104,3,103,.,.,.,.,.,.,.
CCOc1cc(-c2nnc(-c3ccco3)o2)cc(OCC)c1OCC,35,102,96,119,194*,156*[activator],119*,0,101,106,97,99,87
COC(=O)c1ccc(Oc2ccc3nnc(C)n3n2)cc1,64,142*[activator],389,122,6,116,122*,-1,100,94,97,99,95
CCCC(C(=O)c1ccccc1)n1cncn1 (configuration not stated),4,81,-9.0*,70,2,78,70*,-1,101,101,102,102,101
Nc1ccc(-c2ccc(N)cc2C(F)(F)F)c(C(F)(F)F)c1,24,101,110,118,123*,204*[activator],118*,-2,101,101,97,97,105
CCOC(=O)Cc1csc(NC(=O)CSc2nnc(-c3ccc(F)cc3)o2)n1,12,72,-13*,61,3,57,61*,-1,95,68*,84,80,54
O=C(Oc1cccc2cccnc12)c1ccco1,34,94,94,97,7,96,.,.,.,.,.,.,.
Cc1ccccc1NC(=O)COC(=O)c1cc(=O)c2ccccc2o1,15,48*,35,41*,9,37*,.,0,104,101,106,103,108
CNC(=O)COc1ccc(C=O)cc1OC,4,72,11*,91,7,86,91*,-1,101,98,100,100,97
Cc1ccc(C)c(N2CN(Cc3cccnc3)CNC2=S)c1,10,69,21*,93,2,98,93*,2,104,104,107,104,96
O=C1C2C(C(=O)N1c1ccccc1)N1CCCN1C2c1ccccc1 (configuration not stated),13,102,99,100,9,?,.,.,.,.,.,.,.
CCCCN(CCCC)S(=O)(=O)c1ccc(NC(=O)c2ccc([N+](=O)[O-])cc2Cl)cc1,10,134,304*[activator],113,15,116,113*,-2,105,101,101,100,100
COC(=O)[C@H](C)NC(=O)NCc1ccccc1,.,100,95,94,7,?,.,.,.,.,.,.,.
c1ccc(SSc2ccccc2)cc1,17,64,-4.9*,100,3,105,100*,.,.,.,.,.,.
CCCCC1=CC2=CC(=O)C(C)(OC(=O)c3cnc4ccccc4n3)C(=O)C2=CO1 (configuration not stated),.,98,96,91,8,?,.,.,.,.,.,.,.
CC(=O)c1cc(C#N)c(SCC(=O)OC(C)(C)C)nc1C,26,103,109,117,138*,183*[activator],117*,1,97,97,96,99,86
Cc1nnc(SCCN2CCOCC2)c2nn(-c3ccccc3F)c(C)c12,3,121,180*[activator],110,13,109,110*,0,110,111,113,109,112
Cc1c(NC(=O)CSc2nnc(COc3ccccc3)n2-c2ccccc2)c(=O)n(-c2ccccc2)n1C,13,101,104,114,141*,171*[activator],114*,.,.,.,.,.,.
Cc1nc2c(-c3ccc(F)cc3)cnn2c2c1CCC2,15,102,106,98,9,101,.,.,.,.,.,.,.
Cc1nn(C(C)C(=O)O)c(=O)c2ccccc12 (configuration not stated),8,90,67,94,5,95,.,.,.,.,.,.,.
COc1cccc(N2CCN(CC(=O)NCc3cccs3)CC2)c1,18,.,.,.,.,.,.,0,102,99,100,99,99
